About 83,000 compounds went through this panel and 20% of them were active in at least one assay; those are over-represented in the sample as a whole.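 How to read the values: 0–100, growth inhibition (40 = 60% inhibited); 0, no net growth; -100 to 0, cell death (-40 = 40% of starting cells died; -100 = all dead).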 Calls of active or inactive are those of the source. The calls were made as follows: active = growth percent below 10; inactive = the rest.
How the values were obtained:
Test in all cases: NCI-60 one-dose screen, 48 h (100 = growth as untreated, 0 = no growth, -100 = all killed)
NCI-H23 lung = conditions: 10 µM unless noted
NCI-H226 lung = conditions: 10 µM unless noted
NCI-H322M lung = conditions: 10 µM unless noted
HOP-62 NSCLC = conditions: 10 µM unless noted
NCI-H460 lung = conditions: 10 µM unless noted
HOP-92 NSCLC = conditions: 10 µM
NCI-H522 lung = conditions: 10 µM unless noted
A549/ATCC NSCLC = conditions: 10 µM unless noted
786-0 renal = conditions: 10 µM unless noted
COLO 205 colon = conditions: 10 µM unless noted

Measured: growth

C=CCn1c(SCC(=O)Nc2ccc(C(=O)/C=C/c3ccc(Cl)cc3)cc2)nnc1-c1c[nH]c2ccccc12
inactive: NCI-H23 lung 77.8% | NCI-H226 lung 68% | NCI-H322M lung 88% | HOP-62 NSCLC 88.8% | NCI-H460 lung 95.1% | HOP-92 NSCLC 79.9% | NCI-H522 lung 73.4% | A549/ATCC NSCLC 64.8% | 786-0 renal 106% | COLO 205 colon 107%

N#Cc1cccc(CN2CCc3ncn(Cc4ccc(Cl)cc4)c(=O)c3C2)c1
inactive: NCI-H23 lung 26.2% | NCI-H226 lung 30.4% | NCI-H322M lung 42.9% | HOP-62 NSCLC 31.2% | NCI-H460 lung 13.5% | HOP-92 NSCLC 30.3% | NCI-H522 lung 16.6% | A549/ATCC NSCLC 24.9% | 786-0 renal 42.8% | COLO 205 colon 11.7%

O=C(NNc1nc2cc(F)ccc2n2c(CN3CCCC3)ccc12)c1cnccn1
inactive: NCI-H23 lung 26.3% | NCI-H226 lung 18.2% | NCI-H322M lung 27.1% | HOP-62 NSCLC 17.6% | HOP-92 NSCLC 18.2% | A549/ATCC NSCLC 13.6% | 786-0 renal 12.7%
active: NCI-H460 lung 2.93% | NCI-H522 lung -3.33% | COLO 205 colon 7.69%

CNC(=O)c1cc(N2CCc3cc(NC(=O)Nc4ccc(Cl)c(C(F)(F)F)c4)ccc32)ccn1
inactive: NCI-H23 lung 56.1% | NCI-H226 lung 77.2% | NCI-H322M lung 87.1% | HOP-62 NSCLC 85.1% | NCI-H460 lung 38% | HOP-92 NSCLC 68% | NCI-H522 lung 50% | A549/ATCC NSCLC 49.2% | 786-0 renal 49.7% | COLO 205 colon 58%

CCC(CC)N1C(=O)/C(=c2\sc3n(c2=O)NC2C(N=3)N(CC)C(=O)N2CC)c2ccccc21 (stereo not given)
inactive: NCI-H23 lung 44.1% | NCI-H226 lung 79.1% | NCI-H322M lung 80.6% | HOP-62 NSCLC 73.2% | NCI-H460 lung 27.5% | HOP-92 NSCLC 120% | NCI-H522 lung 62.7% | A549/ATCC NSCLC 57.6% | 786-0 renal 72.7% | COLO 205 colon 37.8%

CC(=O)N1C(=S)NC(=O)C1CC(C)C (stereo not given)
inactive: NCI-H23 lung 106% | NCI-H226 lung 100% | NCI-H322M lung 97.6% | HOP-62 NSCLC 99.8% | NCI-H460 lung 106% | HOP-92 NSCLC 98.9% | NCI-H522 lung 94.9% | A549/ATCC NSCLC 101% | 786-0 renal 97.6% | COLO 205 colon 110%

COc1ccc(NC2=C(Cl)C(=O)c3nc(C)ccc3C2=O)cc1OC
inactive: NCI-H23 lung 59% | NCI-H226 lung 97.1% | NCI-H322M lung 99% | HOP-62 NSCLC 110% | NCI-H460 lung 100% | HOP-92 NSCLC 112% | NCI-H522 lung 78.8% | A549/ATCC NSCLC 107% | 786-0 renal 99% | COLO 205 colon 108%

C=CCN(C)S(=O)(=O)/N=C1\NC(=O)NC1=C(Cl)Cl
inactive: NCI-H23 lung 37.5% | NCI-H226 lung 89% | NCI-H322M lung 95% | HOP-62 NSCLC 76.5% | NCI-H460 lung 45.6% | A549/ATCC NSCLC 103% | 786-0 renal 32.2%
active: HOP-92 NSCLC -23.4% | NCI-H522 lung -57% | COLO 205 colon -40.8%

O=C(NNc1nc2cc(F)ccc2n2c(CO)ccc12)c1cnccn1
inactive: NCI-H23 lung 22.8% | NCI-H226 lung 16.3% | NCI-H322M lung 22.7% | HOP-92 NSCLC 11.9% | A549/ATCC NSCLC 13.6% | 786-0 renal 17.4%
active: HOP-62 NSCLC 5.67% | NCI-H460 lung 2.22% | NCI-H522 lung 2.58% | COLO 205 colon 8.65%

NC(N)=Nc1ccc(Oc2cccc(NC(N)=Nc3ccc(I)cc3F)c2)cn1
inactive: NCI-H23 lung 52.2% | NCI-H226 lung 84.3% | NCI-H322M lung 53.1% | HOP-62 NSCLC 66.9% | NCI-H460 lung 40.6% | NCI-H522 lung 41.2% | A549/ATCC NSCLC 57.9% | 786-0 renal 80.8% | COLO 205 colon 39.7%
active: HOP-92 NSCLC -3.49%

COC(=O)C(Cc1ccccc1)Nc1nc(NC(Cc2ccccc2)C(=O)OC)nc(N2CCOCC2)n1 (stereo not given)
inactive: NCI-H23 lung 107% | NCI-H226 lung 102% | NCI-H322M lung 97.4% | HOP-62 NSCLC 97.3% | NCI-H460 lung 107% | HOP-92 NSCLC 119% | NCI-H522 lung 91% | A549/ATCC NSCLC 108% | 786-0 renal 100% | COLO 205 colon 105%

C=C(C=O)[C@@H]1CC[C@]2(COC(C)=O)CC[C@]3(C)C(CC[C@@H]4[C@@]5(C)CC[C@H](OC(C)=O)C(C)(C)[C@@H]5CC[C@]43C)[C@@H]12 (stereo not given in full)
inactive: NCI-H322M lung 40.5% | HOP-62 NSCLC 80.6% | A549/ATCC NSCLC 36.5%
active: NCI-H23 lung -22.4% | NCI-H226 lung -55.5% | NCI-H460 lung -23.2% | HOP-92 NSCLC -78.8% | NCI-H522 lung -35.5% | 786-0 renal 2.99% | COLO 205 colon -8.44%

CCCCCc1ccc(S(=O)(=O)Nc2cc(-c3csc(NC(=O)CN4CCN(C)CC4)n3)ccc2N2CCN(C)CC2)cc1
inactive: NCI-H23 lung 45.1% | NCI-H226 lung 71.8% | HOP-62 NSCLC 42.5% | HOP-92 NSCLC 49.9% | A549/ATCC NSCLC 15.7%
active: NCI-H322M lung 6.19% | NCI-H460 lung -56% | NCI-H522 lung -39.5% | 786-0 renal -50.9% | COLO 205 colon -51.2%

CCN1CCN(Cc2cn(-c3ccc(S(N)(=O)=O)cc3)nn2)CC1
inactive: NCI-H23 lung 108% | NCI-H226 lung 96.5% | NCI-H322M lung 106% | HOP-62 NSCLC 107% | NCI-H460 lung 108% | HOP-92 NSCLC 104% | NCI-H522 lung 97.8% | A549/ATCC NSCLC 109% | 786-0 renal 102% | COLO 205 colon 109%

CS(=O)(=O)c1ccc(-c2nn(-c3ccccc3)cc2/C=N/NC(=O)c2nc(N)n[nH]2)cc1
inactive: NCI-H23 lung 96.3% | NCI-H226 lung 101% | NCI-H322M lung 104% | HOP-62 NSCLC 103% | NCI-H460 lung 83% | HOP-92 NSCLC 103% | NCI-H522 lung 94.2% | A549/ATCC NSCLC 97.3% | 786-0 renal 96.8% | COLO 205 colon 96.3%

COc1ccc(Oc2ccc(/C=N/NC(=O)CSc3nc4ccccc4c(=O)n3-c3ccc(Cl)cc3)cc2)cc1
inactive: NCI-H23 lung 41.6% | NCI-H226 lung 79.7% | NCI-H322M lung 84.7% | HOP-62 NSCLC 73.3% | NCI-H460 lung 11.2% | HOP-92 NSCLC 77.3% | NCI-H522 lung 51.3% | A549/ATCC NSCLC 47% | 786-0 renal 25.2% | COLO 205 colon 72.8%

COc1c(N2CC3CCCNC3C2)c(F)cc2c(=O)c(C(=O)N/N=C/c3ccc(Br)cc3)cn(C3CC3)c12 (stereo not given)
inactive: NCI-H23 lung 88.3% | NCI-H226 lung 91.4% | NCI-H322M lung 89% | HOP-62 NSCLC 88.4% | NCI-H460 lung 86% | HOP-92 NSCLC 57.9% | NCI-H522 lung 77.6% | A549/ATCC NSCLC 83.1% | 786-0 renal 85.3% | COLO 205 colon 100%

Cc1ccc(-n2cc(/C=C/C(=O)c3ccc(O)cc3)c(-c3ccc(S(C)(=O)=O)cc3)n2)cc1
inactive: NCI-H23 lung 68.9% | NCI-H226 lung 99.6% | NCI-H322M lung 99.1% | HOP-62 NSCLC 76% | NCI-H460 lung 80.8% | HOP-92 NSCLC 110% | NCI-H522 lung 58.9% | A549/ATCC NSCLC 102% | 786-0 renal 94.4% | COLO 205 colon 111%

COc1cc(OC)c(/C=C/S(=O)(=O)Cc2ccc(OC)c(NC(=O)CCC(=O)NO)c2)c(OC)c1
inactive: NCI-H23 lung 16.6% | NCI-H226 lung 27.2% | NCI-H322M lung 47.8% | HOP-62 NSCLC 25.3% | HOP-92 NSCLC 63.5% | A549/ATCC NSCLC 24.6% | 786-0 renal 28.5%
active: NCI-H460 lung 6.85% | NCI-H522 lung -6.54% | COLO 205 colon -53.6%

CNC(=O)c1cc(-c2ccc(NS(=O)(=O)c3ccc(C)cc3)cc2)nc2cccnc12
inactive: NCI-H23 lung 103% | NCI-H226 lung 88.7% | NCI-H322M lung 110% | HOP-62 NSCLC 99.7% | NCI-H460 lung 107% | HOP-92 NSCLC 103% | NCI-H522 lung 91.6% | A549/ATCC NSCLC 104% | 786-0 renal 110% | COLO 205 colon 116%

COc1ccc(COc2ccc(/C=C3\C(=O)Nc4ccccc43)cc2OC)cc1
inactive: NCI-H23 lung 103% | NCI-H226 lung 103% | NCI-H322M lung 106% | HOP-62 NSCLC 100% | NCI-H460 lung 103% | HOP-92 NSCLC 101% | NCI-H522 lung 93.4% | A549/ATCC NSCLC 109% | 786-0 renal 105% | COLO 205 colon 123%

COc1c(N2CC3CCCNC3C2)c(F)cc2c(=O)c(C(=O)N/N=C/c3ccccc3)cn(C3CC3)c12 (stereo not given)
inactive: NCI-H23 lung 90.7% | NCI-H226 lung 103% | NCI-H322M lung 94% | HOP-62 NSCLC 96.6% | NCI-H460 lung 98.7% | HOP-92 NSCLC 75.3% | NCI-H522 lung 109% | A549/ATCC NSCLC 101% | 786-0 renal 66.6% | COLO 205 colon 97.5%

— PubChem BioAssay (NCI)
